# Results reported in PubChem BioAssay (Tox21).
# Results filed as inconclusive are left out. Active and inactive are the calls of the source. The call rests on the fitted dose curve; in most records, active means well fitted activation curve with a large enough effect in the signal ratio in the repeat runs (not every such curve was filed as active); inconclusive means weak or mixed curves, or effect the other way; inactive means flat fitted curve, though single readings scatter; the % refers to the signal ratio.
# Target: Bile acid receptor (Homo sapiens) (UniProt Q96RI1)
# Sequence (Q96RI1 whole entry, looked up): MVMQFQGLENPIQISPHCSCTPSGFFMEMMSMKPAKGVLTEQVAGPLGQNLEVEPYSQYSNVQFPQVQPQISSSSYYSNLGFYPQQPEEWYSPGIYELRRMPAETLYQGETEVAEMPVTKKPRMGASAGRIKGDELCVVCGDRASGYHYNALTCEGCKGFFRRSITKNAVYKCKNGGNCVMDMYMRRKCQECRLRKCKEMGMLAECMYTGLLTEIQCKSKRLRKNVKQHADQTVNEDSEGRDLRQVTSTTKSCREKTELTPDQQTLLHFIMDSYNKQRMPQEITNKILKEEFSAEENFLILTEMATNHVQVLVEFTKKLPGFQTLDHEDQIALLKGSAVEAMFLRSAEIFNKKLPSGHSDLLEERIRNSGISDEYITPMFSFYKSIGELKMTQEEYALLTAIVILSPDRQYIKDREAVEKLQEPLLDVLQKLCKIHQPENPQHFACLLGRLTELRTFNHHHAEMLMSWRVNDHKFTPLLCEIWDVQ
# Assay: qHTS assay to identify small molecule agonists of the farnesoid-X-receptor (FXR) signaling pathway (AID 743220)
# Details: HEK293T FXR-UAS-bla, beta-lactamase FRET ratio, 16 h; series mostly up to 62.6 µM; activation: at the top concentration
# From the text: National Center for Advancing Translational Sciences [NCATS]
# NIH Chemical Genomics Center [NCGC]
# U.S. Environmental Protection Agency [EPA]
# National Institutes of Environmental Health Sciences [NIEHS]
# National Toxicology Program [NTP]
# U.S. Food and Drug Administration [FDA]
# The farnesoid-X-receptor (FXR), a nuclear hormone receptor, is highly expressed in liver, intestine, kidney and adrenal cortex. Natural ligands of FXR are the bile acids (Cholic acid, Chenodeoxy cholic acid etc). FXR is an important regulator of diverse metabolic pathways, including the bile acid homeostasis, lipid and glucose metabolisms. FXR regulates the expression of target genes by binding either as a monomer or as a heterodimer with the retinoid X receptor (RXR). Numerous studies have reported that FXR exerts protective function during cholestasis, diabetes, liver regeneration, and cancer. To identify compounds that activate FXR signaling, GeneBLAzer FXR-UAS-bla HEK 293T cell line (Invitrogen, Carlsbad, CA) containing a beta-lactamase reporter gene under the control of a UAS response element was used to screen the Tox21 10K compound library.
# Tox21 Assay Protocol Summary:
# FXR-bla cells were dispensed at 5000 cells/5uL/well in 1536-well black wall/clear bottom plates using a Multidrop Combi (Thermo Fisher Scientific, Waltham, MA) dispenser. After the assay plates were incubated at 37C and 5% CO2 for 5 h, 23 nL of compounds dissolved in DMSO, positive controls or DMSO only was transferred to the assay plate by a Pintool station (Kalypsys, San Diego, CA). The assay plates were incubated at 37C for 16 h. After 1 uL of LiveBLAzerTM B/G FRET substrate was added using a Bioraptr Flying Reagent Dispenser (FRD) workstation (Beckman Coulter, Indianapolis, IN), the plates were incubated at room temperature for 2 h, and fluorescence intensity was measured by an Envision plate reader (PerkinElmer, Shelton, CT).
# On the % scale 0 is the no-effect control and ±100 the full control effect.
SMILES,outcome,activation
COC(=O)C1CCC(C(=O)OC)CC1 (stereo not given),inactive,
CC(=O)/C=C/C1=C(C)CCCC1(C)C,inactive,
C[C@]12CC[C@@H]3c4ccc(O)cc4C[C@@H](CCCCCCCCCS(=O)CCCC(F)(F)C(F)(F)F)[C@H]3[C@@H]1CC[C@@H]2O (stereo not given in full),,2.1% (inactive)
Nc1cccc(N)c1,inactive,
CC(C)=CCC/C(C)=C/CO,inactive,
CCCCCCCCOc1ccc(C(=O)c2ccccc2)c(O)c1,inactive,
O=C(OCc1ccccc1)c1ccccc1,inactive,
COCC(C)N (stereo not given),inactive,
COCCOCCOC,inactive,
Cc1cccc2ccccc12,inactive,
O=c1c(-c2ccc(O)cc2)coc2cc(O)cc(O)c12,inactive,
Oc1cccc(O)c1,inactive,
C=CCOC(=O)CC(C)C,inactive,
CCCCCCCCCCCCCC(=O)OC(C)C,inactive,
CCOCCO,inactive,
COc1cc2c(c(OC)c1OC)-c1ccc(OC)c(=O)cc1[C@@H](NC(C)=O)CC2,inactive,
CCCCCCCCCCCCCCCCCC(=O)OCC(O)CO (stereo not given),inactive,
CC(C)CC(C)CC(O)CC(C)C (stereo not given),inactive,
COC1=CC(=O)C[C@@H](C)[C@]12Oc1c(Cl)c(OC)cc(OC)c1C2=O,inactive,
Cc1cnc(NC(=O)C2=C(O)c3ccccc3S(=O)(=O)N2C)s1,inactive,

SMILES,outcome,activation
O=C1CCCCCN1,inactive,
CCN1CCCC1=O,inactive,
CC1=NN(c2ccccc2)C(=O)C1,inactive,
Cc1ccc(O)c(-n2nc3ccccc3n2)c1,inactive,
Cc1c(N(C)C)c(=O)n(-c2ccccc2)n1C,inactive,
CC(O)COc1ccccc1 (stereo not given),inactive,
COc1cc(O)c(C(=O)c2ccccc2)cc1S(=O)(=O)O,inactive,
COc1cc(C=O)ccc1O,inactive,
CN(C)C=O,inactive,
COC(=O)c1ccc(C=O)cc1,inactive,
CCn1cc(C(=O)O)c(=O)c2ccc(C)nc21,inactive,
CCOC(=O)C(C)(C)Oc1ccc(Cl)cc1,inactive,
CC(=O)CCC(C)C,inactive,
CN(C)Cc1cc(CN(C)C)c(O)c(CN(C)C)c1,inactive,
COc1ccccc1O,inactive,
NC(=O)c1ccc([N+](=O)[O-])cc1Cl,inactive,
c1ccc2[nH]c(-c3cscn3)nc2c1,inactive,
C[C@]12C[C@H](O)[C@H]3[C@@H](CCC4=CC(=O)CC[C@@]43C)[C@@H]1CC[C@@H]2C(=O)CO,inactive,
CCCCC/C(C=O)=C\c1ccccc1,inactive,
C[C@]12CC[C@@H]3c4ccc(O)cc4CC[C@H]3[C@@H]1CCC2=O,,1.76% (inactive)
